Laboratory results: PubChem BioAssay AID686979 (National Center for Advancing Translational Sciences (NCATS), 2013)
Hit rate of the full screen: of about 420,000 compounds, about 50,000 (12%) were called active. Inconclusive results (about 26%) are left out. Calls follow the shape of the dose curve; as a rule, active = well fitted inhibition curve with a large enough effect; inconclusive = small, poorly fitted or top-dose-only effect; inactive = flat fitted curve, though single readings scatter. The full list was thinned out, with actives kept by preference.
% is scaled to controls: 0 for no effect and ±100 for the full control effect; potency is read from the fitted curve at half-maximal effect.

Experiment: qHTS for Inhibitors of human tyrosyl-DNA phosphodiesterase 1 (TDP1): qHTS in cells in presence of CPT; also: nearly all actives have a fitted effect of over 55% in size
Conditions: chicken DT40 Tdp1-/-;hTDP1 cells + 20 nM CPT, ATP luminescence, 48 h; series mostly up to 46.2 µM; activity change, negative = growth inhibition: at the top concentration
Method in brief: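 Chicken DT40 Tdp1-/- cells complemented with human TDP1, 400 cells/well, exposed to compounds plus 20 nM camptothecin for at least 48 h at 37 C; viability read as ATP content by CellTiter-Glo luminescence.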
For `C=Cc1ccc(Cn2c(C(=O)OC)cc3sc(C)cc32)cc1`, the “activity change, negative = growth inhibition” value was 15.1% (inactive).
In the case of `O=[N+]([O-])c1ccc(/C=C/c2ccc3cccnc3c2)cc1`, the Potency is reported as 7.94 µM (active).
In the case of `O=C(NCC1(N2CCCCC2)CCCCC1)c1ccc(NS(=O)(=O)c2ccc(F)cc2)cc1`, the “activity change, negative = growth inhibition” value is reported as -29.5% (inactive).
With `Cc1ccc(-c2cc(C(=O)N/N=C/C=C/c3ccco3)c3ccccc3n2)cc1C` the Potency was 8.2 µM (active).
With `CC(=O)c1ccccc1OCc1ccc(C(=O)c2ccccc2)cc1` the Potency was 16.4 µM (active).
With `COc1ccc(C(=O)NC2CC2)cc1OC1CCN(Cc2cnn(C)c2)CC1` the “activity change, negative = growth inhibition” value was -4.23% (inactive).
For `Cc1c(C2=CCN(S(=O)(=O)c3ccc(Cl)cc3)CC2)c2ccccc2n1C`, the “activity change, negative = growth inhibition” value was -25% (inactive).
In the case of `O=C(OCCN1C(=O)c2ccccc2C1=O)Oc1ccccc1`, the “activity change, negative = growth inhibition” value is reported as -3.35% (inactive).
With `COc1cccc(OC)c1C(=O)Nc1sc2c(c1C(N)=O)CCCC2` the “activity change, negative = growth inhibition” value was 3.81% (inactive).
With `CC1=CCC2C(=O)N(c3cccc(C(=O)NC(C)c4ccccc4)c3)C(=O)C2C1` (stereo unspecified) the “activity change, negative = growth inhibition” value was 7.83% (inactive).
With `COc1ccc(NC(=O)N(C)C[C@@H]2OCc3cn(nn3)CCCC(=O)N([C@H](C)CO)C[C@H]2C)c(OC)c1` the “activity change, negative = growth inhibition” value was -5.76% (inactive).
In the case of `CCC1(c2ccccc2)NC(=O)N(CC(=O)c2ccc3c(c2)OCO3)C1=O` (stereo unspecified), the “activity change, negative = growth inhibition” value is reported as -5.41% (inactive).
In the case of `COCCCC1CCN(C(=O)C2CCC(=O)N(C3CCCCCC3)C2)CC1` (stereo unspecified), the “activity change, negative = growth inhibition” value is reported as -49.8% (inactive).
In the case of `COc1ccccc1CCNC(=O)CN1C(=O)NC2(CCCC2)C1=O`, the “activity change, negative = growth inhibition” value is reported as -0.37% (inactive).
In the case of `Cc1c(Br)c([N+](=O)[O-])nn1CC(=O)N1CCN(Cc2ccccc2)CC1`, the “activity change, negative = growth inhibition” value is reported as 0.502% (inactive).
In the case of `Cc1oc(C)c2c(=O)cc(-c3ccc4c(c3)OCO4)cc(OC(=O)c3ccc(Cl)cc3)c12`, the Potency is reported as 20.6 µM (active).
For `CCn1c(SCC(=O)N/N=C/c2ccccc2OCC(=O)O)nnc1-c1ccc(C(C)(C)C)cc1`, the “activity change, negative = growth inhibition” value was 9.93% (inactive).
For `CCCNc1ncnc2sc(C)c(C)c12`, the Potency was 16.4 µM (active).
With `CCN1CCN(C(=O)c2cc3cc4ccc(OC)cc4nc3s2)CC1` the “activity change, negative = growth inhibition” value was 28.6% (inactive).
In the case of `Cc1nc(CN(C)C(=O)CC2C(=O)NCCN2Cc2ccc(F)cc2)cs1` (stereo unspecified), the “activity change, negative = growth inhibition” value is reported as 1.54% (inactive).
With `CCC(c1nnnn1Cc1ccco1)N(CCc1ccccc1)Cc1cc2ccc(OC)cc2[nH]c1=O` (stereo unspecified) the Potency was 23.1 µM (active).
For `COc1cc(OC)cc(C(=O)NCCSCc2ccc(Cl)cc2)c1`, the “activity change, negative = growth inhibition” value was -3.77% (inactive).
In the case of `C/C(=N\Nc1ccccc1)c1cccs1`, the “activity change, negative = growth inhibition” value is reported as -0.909% (inactive).
In the case of `O=C(c1cc(C2CCCCN2S(=O)(=O)c2ccccc2)on1)N1CCOCC1` (stereo unspecified), the “activity change, negative = growth inhibition” value is reported as -14.5% (inactive).
With `CCOC(=O)CSc1nc2sc3c(c2c(=O)[nH]1)CC(C)(C)OC3` the “activity change, negative = growth inhibition” value was -16.6% (inactive).
For `CCCCOc1ccc(C(=O)NO)cc1`, the Potency was 10 µM (active).
With `CCn1c(SCc2cccc(C(=O)O)c2)nnc1-c1ccc(Cl)cc1` the “activity change, negative = growth inhibition” value was 4.66% (inactive).
With `O=C1/C(=C/c2cccs2)CCc2ccccc21` the “activity change, negative = growth inhibition” value was -33% (inactive).
With `COc1cccc(CNC(=O)CSc2c3c(nc4cc(Cl)ccc24)CCCC3)c1` the Potency was 23.1 µM (active).
For `C/C(=N\NC(=O)c1ccc2ccccc2c1)c1cccnc1`, the “activity change, negative = growth inhibition” value was 2.16% (inactive).
With `CCc1ccc(Oc2coc3cc(OC(=O)c4cc5ccccc5oc4=O)ccc3c2=O)cc1` the “activity change, negative = growth inhibition” value was -14.6% (inactive).
With `CC1(c2ccc(Cl)cc2Cl)NC(=O)N(CC(=O)Nc2cccnc2Cl)C1=O` (stereo unspecified) the “activity change, negative = growth inhibition” value was -12% (inactive).
For `O=C1c2ccccc2C(=O)N1c1cccc2ccccc12`, the “activity change, negative = growth inhibition” value was 6.79% (inactive).
With `O=C(Nc1cc(S(=O)(=O)N2CCOCC2)ccc1OCC(F)(F)F)c1ccc(N2CCCC2=O)cc1` the “activity change, negative = growth inhibition” value was -16% (inactive).
In the case of `COC1=CC(=O)OC(C)(c2ccccc2)C1` (stereo unspecified), the “activity change, negative = growth inhibition” value is reported as -20% (inactive).
For `Cc1cnc(NC(=O)CSc2nnc(-c3ccccc3)n2Cc2ccccc2)s1`, the “activity change, negative = growth inhibition” value was -13.7% (inactive).
For `O=C(CN1CCN(Cc2ccccc2)CC1)Nc1ccc(F)c(F)c1`, the “activity change, negative = growth inhibition” value was -6.89% (inactive).
For `COc1ccc(CCNc2nc3ccc(C)cc3n3cnnc23)cc1OC`, the Potency was 14.6 µM (active).
In the case of `CC1(C)CC(=O)CC2(C1)NCC(c1ccccc1Cl)c1c2[nH]c2ccccc12` (stereo unspecified), the Potency is reported as 18.4 µM (active).
With `Cc1nnc(SCC2=C(C(=O)O)N3C(=O)C(NC(=O)Cn4nc(C)c(Cl)c4C)C3SC2)s1` (stereo unspecified) the “activity change, negative = growth inhibition” value was -15.2% (inactive).
With `CCOC(=O)C1(Cc2ccccc2C)CCCN(S(C)(=O)=O)C1` (stereo unspecified) the “activity change, negative = growth inhibition” value was -19% (inactive).
With `CCN1C(=O)N[C@@H](c2ccccc2)C(C(=O)OC)=C1C` the “activity change, negative = growth inhibition” value was -10.8% (inactive).
With `CC1CCC2(CC1)NC(=O)N(CC(=O)c1ccc3c(c1)OCO3)C2=O` (stereo unspecified) the “activity change, negative = growth inhibition” value was 4.95% (inactive).
In the case of `Cc1cc(O)c(Sc2ccccc2)c(=O)o1`, the “activity change, negative = growth inhibition” value is reported as 4.82% (inactive).
With `CCOC(=O)N1CCN(c2c(NCCCN3CCCC(C)C3)c(=O)c2=O)CC1` (stereo unspecified) the “activity change, negative = growth inhibition” value was -0.394% (inactive).
With `COc1ccccc1N1CCN(/N=C/c2ccc(O)cc2O)CC1` the “activity change, negative = growth inhibition” value was -23.9% (inactive).
For `Cc1nc2ccccc2nc(=O)c1NNc1ccc([N+](=O)[O-])cc1`, the “activity change, negative = growth inhibition” value was -28.3% (inactive).
In the case of `CC(=O)NNc1cc(=O)c2c(=O)n(C)c(=O)n(C)c2[nH]1`, the “activity change, negative = growth inhibition” value is reported as -1.94% (inactive).
In the case of `CCC1CCCCN1S(=O)(=O)c1ccc(NC(=O)c2cc(=O)c3ccccc3o2)cc1` (stereo unspecified), the Potency is reported as 3.26 µM (active).
For `CC[C@]1(O)CC2CN(CCc3c([nH]c4ccccc34)[C@@](C(=O)OC)(c3cc4c(cc3OC)N(C=O)[C@H]3[C@@](O)(C(=O)OC)[C@H](OC(C)=O)[C@]5(CC)C=CCN6CC[C@]43[C@@H]65)C2)C1` (stereo partly specified), the Potency was 0.146 µM (active).
For `COCCCn1cc(CN2CC(N(C)C)CS2(=O)=O)nn1` (stereo unspecified), the “activity change, negative = growth inhibition” value was -6.4% (inactive).
